High-throughput results as filed in PubChem BioAssay.
Most compounds without a hit are left out; they make up all but 4.3% or so of the library.
UBC13 polyUb – blocks human UBC13 polyubiquitin chain formation; TR-FRET; inhibition, % at 20 µM; actives 0.47% (n = 330,000); P61088; in the data active = inhibition above about 45%, passing the limit was not always enough; inconclusive = no clear call, values can overlap the other calls
Target sequence (P61088 whole entry, looked up): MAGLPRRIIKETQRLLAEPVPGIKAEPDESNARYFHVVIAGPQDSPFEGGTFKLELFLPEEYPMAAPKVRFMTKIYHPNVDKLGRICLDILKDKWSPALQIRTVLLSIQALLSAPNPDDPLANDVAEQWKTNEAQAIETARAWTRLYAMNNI
CR mimetic SO – yeast age-related superoxide inhibition as caloric restriction mimetic. S. cerevisiae aged cells, superoxide DHE fluorescence; hits give low values. superoxide response (% of plate mean), % at 10 µM. actives 0.18% (n = 330,000). AID 2690;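 active = superoxide response under a set limit, about three screen SD below normal, cut at about 65% in these data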;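 note: yeast aged for seven days with compound at 30 °C before DHE staining; 100% = average MFI of all compound-treated wells on the plate with controls excluded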
NALP1 inh – inhibitors of NALP1 inflammasome in yeast. S. cerevisiae NALP1/ASC/caspase-1 growth, X-gal OD620, 72 h. inhibition, % at 10 µM. actives 0.61% (n = 280,000). AID 2071; in the data active = inhibition mostly above about 24%, no sharp cut-off; inactive = mostly below about 32%
dFosB act – mouse delta FosB homodimer activation. P13346. purified delta FosB, TAMRA-CDK5 oligo fluorescence polarization; percent of positive-control signal above neutral wells. activation, % at 25 µM. actives 0.99% (n = 340,000);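 active = mean activation above about 17%, with every replicate also reaching it, limit read from the data, passing the limit was not always enough; inconclusive = only one of the two conditions met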
GRIN3A LBD mod – NR3A (human) ligand-binding domain modulation. NR3A LBD differential scanning fluorimetry, Tm shift; 0% = protein alone, 100% = glycine-bound protein. Tm shift relative to glycine control, % at 25 µM. actives 2.5% (n = 340,000). AID 1259313;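 active = melting temperature shift of at least 10% of the positive control shift, at one fixed dose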
An asterisk follows results filed as active; u = inconclusive; x = not tested or not shown.

SMILES	UBC13 polyUb	CR mimetic SO	NALP1 inh	dFosB act	GRIN3A LBD mod
CCCOc1ccc(/C=C/C(=O)Nc2ccc([N+](=O)[O-])cc2)cc1	-19	109	-11	-12	27*
Cc1csc(NC(=O)CSc2nnnn2C)n1	6	101	-84	-11	2
CCOc1ccc(C(=O)NC(=S)Nc2cccc(NC(=O)c3ccco3)c2)cc1[N+](=O)[O-]	-11	103	23	8	16*
O=C(Cc1ccccc1)Nc1ccc(-c2nnc(-c3ccco3)o2)cc1	-12	126	2	2	-17
Cc1cc(NC(=O)Nc2cccc(C(F)(F)F)c2)no1	8	89	18	-9	589*
CCOc1ccccc1N(C)C(=O)c1cn(C)c(=O)c2ccccc12	-10	110	-26	-3	0
COc1ccc2[nH]cc(/C=N/NS(=O)(=O)c3ccc(C)cc3)c2c1	0	100	x	-10	25*
COc1cc(/C=N/NC(=O)c2[nH]nc3c2CCc2ccccc2-3)ccc1O	22	82	-14	-3	29*
CCC(CC)C(=O)Nc1cccc(C(=O)Nc2ccc(S(=O)(=O)Nc3ccc(C)cc3)cc2)c1	-2	116	2	-19	19*
COc1ccc(O)c(-c2cc(-c3ccc(F)cc3)n[nH]2)c1	19	108	0	1	3
C=CCNC(=O)C1CC(=O)N(c2ccc(OCC(=O)Nc3ccc(C)cc3)cc2)C1 (stereo unspecified)	-1	106	-9	u	0
CCOc1ccc2cc(S(=O)(=O)N3CCCCC3)ccc2c1	1	81	-21	-7	-2
O=C(NCc1ccc(F)cc1)c1ccc(S(=O)(=O)Nc2cccc(C(F)(F)F)c2)cc1	-8	121	24	-17	29*
COc1ccc(NC(=O)Cn2cnc3c(cnn3C(C)(C)C)c2=O)cc1OC	-2	87	31*	-9	-1
CC(C)Oc1ccc(C(=O)NC2(C(F)(F)F)N=C3SCCN3C2=O)cc1 (stereo unspecified)	-13	103	-9	-7	1
Cc1cccc(C(=O)OCC(=O)N(C)CC(=O)Nc2ccc(Cl)c(C(F)(F)F)c2)c1	19	94	x	-4	12*
C/C(=N/NS(=O)(=O)c1ccc(C)c(C)c1)c1c[nH]c2ccccc12	5	100	-70	-8	38*
COc1ccc2nc(NC(=O)Nc3ccccc3OC)sc2c1	5	79	18	7	-2
CC(=O)c1nc2ccccc2n1S(=O)(=O)c1ccc(Cl)cc1	3	84	2	3	1
CN(CC(=O)Nc1ccc(Cl)c(C(F)(F)F)c1)C(=O)c1cccs1	-2	105	x	-2	-2
CC1CCN(C(=O)COC(=O)CCC(=O)c2ccc(Cl)cc2)CC1	4	108	x	-7	4
COc1cc2c(C(=O)N3CCN(C)CC3)c(C)n(-c3ccccc3)c2cc1Br	-2	91	1	1	-1
Oc1c(I)cc(Cl)c2cccnc12	-35	84	70*	-5	-8
Cc1cccc(N2CCc3c2nc2ccc(Br)cc2c3N)c1	u	103	10	33*	37*
O=C(c1cccc(Br)c1)N1CCN(C(=O)N2CCCCC2)CC1	3	110	43	-2	0
SMILES	UBC13 polyUb	CR mimetic SO	NALP1 inh	dFosB act	GRIN3A LBD mod
O=C(C[C@H]1C/C=C\C[C@@H](Cc2ccc(F)cc2)C(=O)OC[C@@H]2CCCN2C1=O)NCCO	11	114	x	-4	3
Cc1ccc(NCCN(C)C)c2c(=O)c3cc(O)ccc3sc12	x	x	x	43*	-2
O=[N+]([O-])c1cccc(/C=N/n2c(-c3cccnc3)n[nH]c2=S)c1	-2	132	19	-5	7
Cc1cc(C(=O)Nc2ccc3c(c2)OCCO3)ccc1[N+](=O)[O-]	1	108	41*	1	-7
C/C(=N/NS(=O)(=O)c1ccc(C)cc1C)c1ccc2c(c1)OCO2	-11	100	28	-10	0
Cc1cc(Cn2nc(-c3ccccc3)cc2C(=O)NCc2cccc(Br)c2)on1	4	x	x	-2	2
Cc1cc(N/N=C\c2ccccc2)nc(-c2ccccc2O)n1	18	94	-10	1	31*
CCCN(CC1CC1)C(=S)Nc1ccc(Oc2ccccc2)cc1	-8	91	61*	-11	-8
O=C(NC1CCS(=O)(=O)C1)c1cccc(S(=O)(=O)N2CCCC2)c1 (stereo unspecified)	0	100	19	3	4
